Screening results from PubChem BioAssay.
In the library only some 1.6% were active in any assay of this set; here they are far more common.
HBB splicing – hemoglobin beta splicing modulation; HBB splicing reporter cell assay, activation; EGFP reporter with mutant IVS2-654 intron; response scale: normalised to 500 nM splice-correcting PNA; Potency, µM (doses to about 46.1 µM), without a hit: top-dose activation, actives largely listed as activators; 65,000 tested, 0.06% active; AID 925; further: potency means the concentration at half of the fitted maximal effect; 0% is about no effect
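Compounds were applied for 2 days to HeLa EGFP-654 cells, 500/well in Optimem with 2% FCS. The reporter's EGFP is disrupted by mis-splicing of beta-globin intron IVS2-654. Readout: summed well GFP fluorescence from 488 nm laser scanning; reference was 500 nM antisense […] 654 PNA.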
p53ts 39C kill – kills p53ts cells at the nonpermissive temperature; H1299-p53A138V viability at 39C, ATP luminescence, 24 h; Potency, µM (top dose mostly 46.1 µM), without a hit: at the top dose activity change, negative = cell killing, most hits filed as cytotoxic; 130,000 tested, 1.5% active; AID 902; further: potency means the concentration at half of the fitted maximal effect; on the % scale 0 is the no-effect control and ±100 the full control effect; nearly all actives have a fitted effect of over 55% in size
GFP derepression – epigenetic modulators derepressing GFP locus in mouse cells. mouse C127i GFP locus derepression, cytometry, 30 h. Potency, µM (doses to about 46.1 µM), inactives show at the highest dose GFP derepression (activation). 68,000 tested, 0.09% active; further: % of control where 0% means no effect
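Locus derepression in mouse mammary C127i cells whose integrated CMV-GFP reporter is normally silent; GFP expression after 30 h compound treatment was quantified by counting fluorescent cells.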
p53ts 32C kill – cytotoxicity in p53ts cells at permissive temperature. H1299-p53A138V at 32C, ATP luminescence viability, 24 h. 130,000 tested, 0.93% active. Potency, µM (series often up to 46.1 µM), without a hit: at the top dose activity change, negative = cytotoxicity, usual class: cytotoxic;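 further: potency means the concentration at half of the fitted maximal effect; 0% = DMSO and -100% = full killing by reference compound; nearly all actives have a fitted effect of over 55% in size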
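Cells: H1299 p53ts (A138V), 600/well, pre-incubated 16–30 h at 37C. Cpd up to 46 uM, 24 h, 32C. Readout: ATPlite luminescence, 20 min RT. Normalization: DMSO vs tamoxifen 100 uM. AC50 by Hill equation.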
UbGFP stabilizer – inhibits proteasome, raising ubiquitin-GFP reporter fluorescence. Ubiquitin-GFP reporter cells, proteasome inhibition, GFP fluorescence; response scale: untreated = 0%, 10 µM MG-132 = 100%. AID 526. Potency, µM (top dose mostly 45.9 µM), inactives show at the top dose activation (GFP accumulation), actives largely listed as activators. 67,000 tested, under 10 active; active means well fitted activation curve with a large enough effect, not every such curve was filed as active; inconclusive means small, poorly fitted or top-dose-only effect, or another doubt; inactive means no such curve, though single readings can be large or run the other way; further: potency means the concentration at half of the fitted maximal effect
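U2OS cells stably expressing ubiquitin(G76V)-GFP, seeded overnight in 0.5% FBS medium, were exposed to compounds (qHTS, 46 uM to 2.9 nM) for 4 hr at 37 °C. GFP-positive cells were counted by laser cytometry (488 ex/515 em), normalized between basal and 10 uM MG-132.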
Imprint erasure – inducers of genomic imprint erasure in mouse ES cells; mouse ES Peg3-LacZ reporter, beta-gal luminescence, 40 h; Potency, µM (titrated, usually from 60.7 µM), for inactives: at the top dose activity change, positive = activation, most hits filed as activators; 110,000 tested, 0.02% active; AID 1948; further: potency means the concentration at half of the fitted maximal effect
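Imprint erasure is scored as LacZ activity from the silenced maternal Peg3 allele in feeder-free female ES cells cultured 40 h with LIF. Luminescence is normalized to in-plate negative controls and fitted to the Hill equation.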
An asterisk follows results filed as active; ? = inconclusive; nt = not tested or not shown; ! = a repeat was not active; [ ] = another dose, or the depositor's remark. Unless noted, the call rests on the fitted dose curve; in most records, active means well fitted curve in the direction sought with a large enough effect; inconclusive means small, poorly fitted or top-dose-only effect, or another doubt; inactive means no such curve, though single readings can be large; an effect the other way counts as inactive or inconclusive.

SMILES	HBB splicing	p53ts 39C kill	GFP derepression	p53ts 32C kill	UbGFP stabilizer	Imprint erasure
CCc1nn2cc(-c3ccccc3)nc2s1	1%	16µM*	-2%	10µM*	-1%	-91%
COc1ccccc1C(=O)Nc1ccccn1	0%	10µM*	3%	10µM*	-5%	-79%
CCOc1ccccc1N1CC(c2nc3ccccc3n2CCOc2ccc(C(C)(C)C)cc2)CC1=O (stereo not given)	nt	13µM*	nt	?	nt	-11%[10.9 µM]
COc1cc2oc(=O)cc(-c3ccc(-c4ccc(OC(F)(F)F)cc4)cc3)c2c(OC)c1OC	nt	nt	nt	nt	nt	-14%
Cc1ccc(Nc2nc(N)nc(CSc3nncn3C)n2)cc1	nt	13µM*	nt	?	nt	nt
Cc1cc(C)cc(OCCCn2c(CCNC(=O)C3CCCCC3)nc3ccccc32)c1	nt	?	nt	-8%	nt	-15%[10.9 µM]
CCOc1ccc(NC(=O)c2sc3nc4c(cc3c2N)CCCCCC4)cc1	nt	13µM*	nt	?	nt	-8%[10.9 µM]
CCCn1nnc(NC(=O)c2ccc(OCC)c(Cl)c2)n1	-1%	-9%	2%	5%	1%	-3%
O=C(N[C@@H](Cc1ccccc1)C(=O)CCl)OCc1ccccc1	1%	3.2µM*	-1%	4µM*	8%	-30%
COC(=O)c1cc(C)sc1NC(=O)c1cccnc1	-1%	3%	0%	6%	-6%	-12%
Nc1nc2n[nH]nc2c(=O)[nH]1	0.79µM*	-30%[20.6 µM]	7%[20.6 µM]	?	20%[20.5 µM]	4%[16.8 µM]
Cc1ccccc1CS(=O)(=O)c1ncc(Cl)c(C(=O)Nc2nnc(C(C)C)s2)n1	nt	7.9µM*	nt	16µM*	nt	-17%[10.9 µM]
CSc1cccc(-n2nnc(-c3nsc(NC(=O)c4cccs4)n3)c2C)c1	nt	13µM*	nt	1%	nt	-36%[10.9 µM]
O=c1c2cc3c(cc2nc2sc(Nc4ccccc4)nn12)OCO3	nt	16µM*	nt	13µM*	nt	-4%[10.9 µM]
CC/C(=C(\c1ccccc1)c1ccc(OCCN(C)C)cc1)c1ccccc1	-1%	32µM*!	-1%	32µM*!	-1%	-15%
N#C/C(=C\c1ccc(-c2cccc(Cl)c2)o1)C(=O)Nc1cccc(C(F)(F)F)c1	nt	13µM*	nt	-1%	nt	-20%[10.9 µM]
COc1cccc(/C=C2\SC(=O)N(CCC(=O)NNC(=O)c3ccccc3Cl)C2=O)c1	nt	-3%	nt	nt	nt	nt
COc1ccc(-c2ccc3c(N)c(C(=O)c4ccc(OC)c(OC)c4)sc3n2)cc1	nt	?	nt	-23%	nt	18%[10.9 µM]
Cc1ccc(CCNC(=O)c2ccc3c(c2)nc2n3CCCCC2)cc1	nt	-18%	nt	-23%	nt	-12%[10.9 µM]
CC1CN(C(=O)c2cccc(S(=O)(=O)N3CCOCC3)c2)CC(C)O1 (stereo not given)	0%[57.5 µM]	0%	-3%	-4%	6%	21%
Cc1cccc(-n2ncc3c(NC4CCCCC4)ncnc32)c1	-1%	16µM*	nt	10µM*	-9%	-18%
CCn1c(SCC(=O)N2CCN(c3ccccc3)CC2)nnc1-c1ccncc1	nt	1%	nt	7%	nt	nt
COc1ccc(NC(=O)c2c(NC(=O)COc3ccccc3)sc3c2CCC(C)C3)cc1 (stereo not given)	nt	15%	nt	1%	nt	?
Cc1[nH]c2ccccc2c1C(c1ccccc1)c1ccc(Cl)s1 (stereo not given)	nt	13µM*	nt	?	nt	8%[10.9 µM]
C#CCCCO/N=C1/C[C@@H](O)[C@@H](O)[C@@H]2[C@@H]3C(=O)N(C(C)(C)C)C(=O)[C@H]3CC[C@@H]12	0%[9.22 µM]	8%[9.22 µM]	nt	4%[9.22 µM]	nt	nt
CCc1ccc(NS(=O)(=O)c2cc(-c3cnc(C4CC4)o3)ccc2C)cc1	nt	20µM*	nt	31%	nt	15%[10.9 µM]
CN=c1scc(-c2cccs2)n1/N=C/c1ccc(O)c(O)c1O	nt	6.3µM*	nt	nt	nt	nt
CC1CCCc2sc3nc(NCc4ccco4)n4ncnc4c3c21 (stereo not given)	2%[0.369 µM]	6%	2%	2%	nt	-11%
